In PubChem BioAssay (NCI):
The panel holds about 83,000 compounds, 20% with a hit somewhere; the sample as a whole holds those more often.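 Single-dose data. Exposure time 48 hours. Values below 10 considered active.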 Values without a mark were called inactive. Calls of active or inactive are those of the source.

How the values were obtained:
Assay in all cases: NCI-60 one-dose screen, 48 h (100 = growth as untreated, 0 = no growth, -100 = all killed)
Conditions in all cases: 10 µM
SR leukemia = test system: SR leukemia
RPMI-8226 leukemia = test system: RPMI-8226 leukemia
OVCAR-8 ovarian = test system: OVCAR-8 ovarian
OVCAR-5 ovarian = test system: OVCAR-5 ovarian
OVCAR-4 ovarian = test system: OVCAR-4 ovarian
SK-OV-3 ovarian = test system: SK-OV-3 ovarian
IGROV1 ovarian = test system: IGROV1 ovarian
OVCAR-3 ovarian = test system: OVCAR-3 ovarian
HS 578T breast = test system: HS 578T breast
NCI/ADR-RES ovarian = test system: NCI/ADR-RES ovarian
T-47D breast = test system: T-47D breast
BT-549 breast = test system: BT-549 breast
MDA-MB-435 melanoma = test system: MDA-MB-435 melanoma
SW-620 colon = test system: SW-620 colon
MCF7 breast = test system: MCF7 breast
HCT-116 colon = test system: HCT-116 colon
HCC-2998 colon = test system: HCC-2998 colon
KM12 colon = test system: KM12 colon

Row | SMILES | growth (SR leukemia) | growth (RPMI-8226 leukemia) | growth (OVCAR-8 ovarian) | growth (OVCAR-5 ovarian) | growth (OVCAR-4 ovarian) | growth (SK-OV-3 ovarian) | growth (IGROV1 ovarian) | growth (OVCAR-3 ovarian) | growth (HS 578T breast) | growth (NCI/ADR-RES ovarian) | growth (T-47D breast) | growth (BT-549 breast) | growth (MDA-MB-435 melanoma) | growth (SW-620 colon) | growth (MCF7 breast) | growth (HCT-116 colon) | growth (HCC-2998 colon) | growth (KM12 colon)
1 | C=C(C)[C@@H]1CC[C@]2(COCCC#N)CC[C@]3(C)[C@H](CC[C@@H]4[C@@]5(C)Cc6c([nH]c7ccccc67)C(C)(C)[C@@H]5CC[C@]43C)[C@@H]12 | 94.7% | 86.1% | 107% | 89.3% | 88.5% | 100% | 105% | 93.9% | 90.6% | 98.1% | 81.8% | 95.3% | 95.8% | 92.6% | 81.1% | 82% | 104% | 95.8%
2 | COc1cc(C(=O)/C(C)=C/c2c[nH]c3ccccc23)cc(OC)c1OC | 17.1% | 49.9% | 20.3% | 53.3% | 50.1% | 29.9% | 18.8% | -8.19% (active) | 44.9% | 5.38% (active) | 53% | -9% (active) | 5.74% (active) | 29.9% | 15.4% | 2.11% (active) | 15.2% | 16.5%
3 | CCCCCOC(=O)Nc1nc(=O)n(C2O[C@H](C)[C@@H](O)[C@H]2O)cc1F (stereo partly drawn) | 101% | 101% | 92.3% | 104% | 109% | 93.4% | 107% | 106% | 104% | 96.4% | 102% | 102% | 98.4% | 99.1% | 99.8% | 101% | 101% | 103%
4 | COc1cc(-c2nn(-c3ccc(NC(=O)NCCNS(=O)(=O)c4ccc(F)cc4)cc3)cc2-c2ccncc2)ccc1Cl | 1.26% (active) | -21.6% (active) | 9.18% (active) | 27.1% | 41.8% | 18.1% | 27.3% | 7.55% (active) | 21.6% | 79.2% | 34.8% | -3.98% (active) | -0.232% (active) | 18.3% | 6.49% (active) | -3.49% (active) | 6.84% (active) | 2.84% (active)
5 | NC1=CC(=O)C(=O)c2cccnc21 | 86% | 73.8% | 76% | 101% | 91.8% | 93.9% | 76.7% | 84% | 77.5% | 82.7% | 97.9% | 86% | -82.8% (active) | 73.8% | 52.5% | 86.6% | 83% | 76.7%
6 | CC(C)N(CCOc1cccc(-c2nc3sccn3c2-c2ccnc(S(C)(=O)=O)n2)c1)C(C)C | 64.3% | 37.7% | 79.2% | 115% | 64.5% | 85.7% | 94.7% | 90.6% | 95.8% | 89.5% | 88.3% | 128% | 86.1% | 67.1% | 54.4% | 44.9% | 95.9% | 87.8%
7 | COc1cc2cc(Oc3ccc(NC(=O)Nc4cccc(C(F)(F)F)c4)cc3)c(C)nc2cc1OC | -6.62% (active) | -5.94% (active) | 8.32% (active) | 27.8% | 31.7% | 3.35% (active) | 8.77% (active) | -0.54% (active) | 22.5% | 6.98% (active) | 27.8% | -8.13% (active) | 7.23% (active) | 17.5% | 6.81% (active) | 6.71% (active) | 25.4% | -10.2% (active)
8 | CS(=O)(=O)c1nccc(-c2c(-c3cccc(OCc4ccccc4)c3)nc3sccn23)n1 | 37.9% | 81.6% | 92.7% | 89.2% | 73.8% | 72.8% | 58.4% | 89.4% | 79.1% | 90.7% | 65% | 54.9% | 78.5% | 47.1% | 77.4% | 58.3% | 32.4% | 50.7%
9 | OCC1OC(n2ccc3c(NO)ncnc32)C(O)C1O (stereo not drawn) | -30.2% (active) | -21.7% (active) | -32.5% (active) | -3.92% (active) | -5.14% (active) | 1.15% (active) | -32.1% (active) | -31.7% (active) | -11% (active) | -53.5% (active) | -18.9% (active) | -31.5% (active) | -54.5% (active) | -3.1% (active) | -0.414% (active) | -33.1% (active) | -38.7% (active) | -26.6% (active)
10 | Clc1nc2ccc(Br)cc2cc1-c1nc2ccccc2[nH]1 | 92.3% | 70.4% | 88.2% | 108% | 65.3% | 54.8% | 80.1% | 95.5% | 47.8% | 92.9% | 104% | 85.9% | 102% | 89.7% | 42.5% | 77.8% | 108% | 90.7%
11 | CCc1c2c(nc3ccc(OC(=O)N4CCC(N5CCCCC5)CC4)cc13)-c1cc3c(c(=O)n1C2)COC(=O)[C@]3(O)CC | 1.34% (active) | 60.8% | 28.1% | 70.4% | 62.4% | 25.9% | 49.9% | 33% | 102% | 24.5% | 25.1% | 22.1% | 34.2% | 41.4% | 3.64% (active) | 22% | 28.2% | 53.1%
12 | CCCCCC(=O)O[C@]1(C(C)=O)CCC2C3CCC4=CC(=O)CC[C@]4(C)C3CC[C@@]21C (stereo partly drawn) | 2.49% (active) | -12.4% (active) | 24.4% | 74% | 18.4% | 64.3% | 33.4% | 7.34% (active) | 54.9% | 12.9% | 28.6% | 31.1% | 28.4% | 29.5% | 13.4% | 11.5% | 26.2% | 28.7%
13 | Cn1cnc([N+](=O)[O-])c1/C=C1\Oc2ccc(Br)cc2C1=O | 33.9% | 4.16% (active) | 77.8% | 105% | 103% | 89.9% | 87.1% | 99.7% | 103% | 101% | 98.1% | 95.8% | 78% | 82.6% | 47.9% | 56.9% | 101% | 93.9%
14 | COc1ccc(/C=C2\CCCC3=C2N=C2SC(C)=CN2C3c2ccc(OC)cc2)cc1 (stereo not drawn) | 100% | 71.2% | 95.2% | 105% | 97% | 101% | 111% | 102% | 91% | 96.3% | 108% | 105% | 90% | 99.6% | 88.8% | 93.4% | 111% | 108%
15 | C#CCOc1c(OC)cc(C(=O)/C(C)=C/c2cccc(N=[N+]=[N-])c2)cc1OC | 28.7% | 43.7% | 28.6% | 42.9% | 55.9% | 32.1% | 33.2% | -0.611% (active) | 46% | 13.6% | 44.3% | 11.4% | -19% (active) | 36.5% | 16.4% | 6.9% (active) | 21.4% | 26.6%
16 | Cc1ccc(/C=C2/C(=O)N(C)c3ccc(S(=O)(=O)Nc4ccc(C(C)(C)C)cc4)cc32)s1 | 57.9% | 55.6% | 41.3% | 73% | 44.4% | 89.6% | 70.8% | 88.3% | 88.7% | 55.8% | 80.5% | 97.1% | 83.1% | 96.7% | 72.4% | 55.4% | 87.8% | 82.4%
